HCV inh – qHTS Assay for Inhibitors of Hepatitis C Virus (HCV). Huh7.5.1 HCVcc-Cre infection, luciferase reporter, 44 h. Potency, µM (titrated, usually from 41.8 µM), for inactives: at the highest dose activity change, negative = inhibition, usual class: inhibitors. 340,000 compounds, 3.4% hits. AID 651820, 2012; active means well fitted inhibition curve with a large enough effect; inconclusive means small, poorly fitted or top-dose-only effect, or another doubt; inactive means no such curve, though single readings can be large or run the other way; further: potency means the concentration at half of the fitted maximal effect
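Cells seeded at 1,000/well and cultured 4 h, then compounds added followed by HCVcc-Cre virus (~0.5 moi). After 44 h further culture, luciferase substrate was added, plates held 15 min at room temperature, and luminescence read for 15 sec.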
HCMV inh – qHTS Assay for inhibitors of the human cytomegalovirus (HCMV); HFF cells, HCMV-luciferase reporter, 72 h; stronger effect = lower value; activity change, negative = inhibition, % at 57.5 µM; 410,000 compounds, 4.5% hits; in the data active means activity change below about -60%; inconclusive means no clear call, values can overlap the other calls; inactive means above about -39%
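Steps: HFFs plated, 16 h 37C; compounds added; HCMV-luciferase added to MOI 1 PFU/cell; 72 h 37C; OneGlo reagent, 5 min room temperature; luminescence read, normalized to controls.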
FMDV antiviral – High Throughput Screening for Foot and Mouth Disease Virus Antivirals. FMDV antiviral cell-based qHTS. Potency, µM (doses to about 57.9 µM), inactives show top-dose activity change, negative = inhibition, usual class: inhibitors. 410,000 compounds, 1.2% hits; calls by dose curve; tested in HEK293T cells; further: read-out not given here; potency means the concentration at half of the fitted maximal effect; nearly all actives have a fitted effect of over 45% in size
Vaccinia Venus – qHTS for Stage-Specific Inhibitors of Vaccinia Orthopoxvirus: Venus Reporter Primary qHTS; Vaccinia virus Venus reporter expression, fluorescence; Potency, µM (titrated, usually from 36.5 µM), for inactives: at the top dose activity change, negative = inhibition, usual class: inhibitors; 330,000 compounds, 0.46% hits; AID 720580, 2013; calls by dose curve; tested in A549 cells; further: potency means the concentration at half of the fitted maximal effect; nearly all actives have a fitted effect of over 30% in size
Vaccinia mCherry – qHTS for Stage-Specific Inhibitors of Vaccinia Orthopoxvirus: mCherry Reporter Primary qHTS; Vaccinia virus mCherry reporter infection, fluorescence; Potency, µM (series often up to 36.5 µM), for the others: at the top dose activity change, negative = inhibition, hits mostly inhibitors; 310,000 compounds, 0.63% hits; calls by dose curve; tested in A549 cells; further: potency means the concentration at half of the fitted maximal effect; nearly all actives have a fitted effect of over 35% in size
The depositor's hits bear a star; i = inactive; u = inconclusive; x = no result shown; [ ] = another dose, or the depositor's remark. Sampled rows, rich in hits. Any-hit rate of the full collection: about 7.3%. On the % scale 0 is the no-effect control and ±100 the full control effect.

SMILES	HCV inh	HCMV inh	FMDV antiviral	Vaccinia Venus	Vaccinia mCherry
O=C(NCCc1ccc(Cl)cc1)C1CCN(C(=O)c2sccc2-n2cccc2)CC1	8.91µM*	-7.6	u	-26.7%	-20.8%
COc1ccc(C(=O)N/C(=C\c2cn(C)c3ccccc23)C(=O)N2CCOCC2)cc1	7.6%	u	14.3%	-22.2%	u
COC(=O)/C=C1\SC(=NC(=O)c2cccc([N+](=O)[O-])c2)NC1=O	7.4%	4.0	14.1µM*	0.0%	i
Cc1nc(CN(C)C(=O)c2cc(COc3ccc4ncccc4c3)on2)cs1	u	-64.6*	u	-18.2%	-8.6%
COc1ccc(NC(=O)CSc2nnc3c(n2)[nH]c2ccc(S(=O)(=O)N(C)C)cc23)c(OC)c1	x	x	x	-20.1%	-20.2%
Cc1ccc(OCCCC(=O)Nc2ccc(S(=O)(=O)N3CCOCC3)cc2)cc1	u	-62.6*	u	x	x
Cc1cc(OCC(=O)NNC(=O)CCc2ccccc2)ccc1Br	0.4%	-11.7	-2.0%	3.7%	-1.9%
CC(C)Oc1ccc(CNC(=O)CCCN2C(=O)c3cccnc3Oc3ccc(Cl)cc32)cc1	x	0.0	-15.9%	-12.6%	-14.1%
O=C(CN1c2ccc(Br)cc2-c2ccccc2S1(=O)=O)N1CCCCC1	x	50.9	62.8%	-1.9%	-4.7%
CCCCNC(=O)C1(C)CCN1C(=O)c1ccc2sccc2c1 (configuration not stated)	x	-9.9	-12.0%	0.6%	i
CC(=O)n1c2ccccc2c2c1c1ccccc1n2C	2.24µM*	66.0	-8.1%	0.1%	x
CN(c1ccccc1)S(=O)(=O)c1cccc(C(=O)NCC(c2cccs2)N2CCOCC2)c1 (configuration not stated)	x	4.3	u	-23.8%	-3.0%
COc1ccc(CCN)cc1OC	5.2%	17.7	-5.7%	-2.7%	3.4%
O=S(=O)(NCc1nnnn1-c1ccc(F)cc1)c1ccc(F)cc1	x	2.8	31.4%	-7.3%	-4.7%
COc1ccccc1N1CCN(C(=O)CCc2c(C)nn(-c3ccc(N4CCCC4)nn3)c2C)CC1	x	11.0	-26.4%	-9.3%	-8.9%
COc1cc(/C=N/N=C(N)N)ccc1OCc1ccc(Cl)cc1	12.6µM*	-101.7*	-44.9%	x	x
COC(=O)c1ccc(NC(=S)NCCc2cccc(C)c2)cc1	22.4µM*	-20.4	-11.7%	x	x
CN(Cc1ccc(OCC(O)CN(C)Cc2ccccc2)cc1)Cc1nccn1C (configuration not stated)	-8.9%	0.0	-19.0%	x	x
COc1cc(C(=O)OCc2cc(=O)oc3c(C)c(C)ccc23)ccc1OC(F)F	-2.5%	-64.9*	-21.6%	-8.1%	-9.4%
Cc1ccc(Nc2nc(N)nc(CCl)n2)cc1	-80.7%	-108.1*	6.8%	-7.5%	i
Cn1c(=O)c([N+](=O)[O-])c(-n2ccnc2)c2ccccc21	u	41.4	31.6µM*	0.2%	-13.0%
CCCCCCCCCCCCCCCC[N+](C)(C)CC	u	-96.0*	-9.2%	-8.4%	-14.2%
COc1ccc(S(=O)(=O)N2CCN(c3ccccc3OC)CC2)cc1-c1noc(C)n1	x	u	-7.7%	-11.1%	i
CCC(=O)N1CCc2cc(Br)cc(S(=O)(=O)CCC(=O)NCc3ccc(F)cc3)c21	x	-4.8	-11.9%	-7.1%	-5.1%
O=C(CNC(=O)c1ccc(Br)o1)NCC1CCCCC1	0.7%	34.8	18.3%	x	x
Clc1ccc(C(Cn2ccnc2)OCc2c(Cl)cccc2Cl)c(Cl)c1 (configuration not stated)	-17.1%	-64.4*	u	-23.6%	-11.1%
CCCCCCn1c(=O)c(C(=O)Nc2cnccn2)c(O)c2ccccc21	u	-38.0	u	-7.7%	i
Cc1ccc(S(=O)(=O)c2nc(S(=O)(=O)c3ccccc3)sc2N2CCN(CCO)CC2)cc1	-8.1%	-97.9*	20.1%	x	x
